These results are taken from PubChem BioAssay (Tox21).

Records with an inconclusive call do not appear. A number with no mark means an inactive call. Activity calls are given as the source filed them. Calls follow the shape of the dose curve; as a rule, active = well fitted activation curve with a large enough effect in the repeat runs; inconclusive = weak or mixed curves; inactive = no such curve, though single readings can be large or run the other way.
% is scaled to controls: 0 for no effect and ±100 for the full control effect.

The assay can be described thus: qHTS assay for small molecules that induce genotoxicity in human embryonic kidney cells expressing luciferase-tagged ATAD5 (AID 651632). Also: nearly all actives have a fitted effect of over 15% in size. The following applies: HEK293T ATAD5-luciferase induction, 16 h; series mostly up to 83.3 µM; activation: at the top concentration. From the text: U.S. Tox21 Program National Center for Advancing Translational Sciences [NCATS] NIH Chemical Genomics Center [NCGC] U.S. Environmental Protection Agency [EPA] National Institutes of Environmental Health Sciences [NIEHS] National Toxicology Program [NTP] U.S. Food and Drug Administration [FDA] Tox21 Assay Overview: As cancer cells divide rapidly and during every cell division they need to duplicate their genome by DNA replication. The failure to do so results in the cancer cell death. Based on this concept, many chemotherapeutic agents were developed but have limitations such as low efficacy and severe side effects etc. A new cell based assay was developed to find the compounds that effectively block DNA replication either by directly damaging DNA or by inhibiting other cellular mechanisms. Enhanced Level of Genome Instability Gene 1 (ELG1; human ATAD5) protein levels increase in response to various types of DNA damage. Using a luciferase reporter-gene tagged with ATAD5, a cell-based assay [developed by Kyungjae Myung, NHGRI, NIH] was used to measure the induction of ATAD5 in human embryonic kidney cells (HEK293T). So, increase in luciferase activity can be used to identify the compounds that cause genetic stress.
Tox21 Assay Protocol Summary: For genotoxicity screening, 2,000 cells in 5 uL/well were dispensed into white, solid-bottom 1536-well plates using a Multidrop Combi (Thermo Scientific) dispenser. Following transfer of 23 nL compound or DMSO vehicle by a pin tool, the plates were incubated 16 hr at 37C and 5% CO2. 5 ul Amplite (AAT Bioquest, Inc.) was then added to each plate and following 30 min incubation at room temperature, luciferase activity was quantified on a ViewLux CCD-based plate reader.
(In general: qHTS replaces the single test concentration by a dilution series.)
In the case of `CCCCCC(=O)O`, the call was inactive.

As to `CCNc1ccccc1`, the result was inactive.

On to `CCCCCCCCCCCCCCCCO`, for which the compound was called inactive.

Regarding `COc1ccc([N+](=O)[O-])cc1N`, the result was inactive.

For the compound `C=CCCCCCCCCC(=O)O`, the compound was classed as inactive.

In the case of `CC(=O)OCc1ccccc1`, the outcome was inactive.

In the case of `O=c1[nH]cnc2[nH]ncc12`, the compound was classed as inactive.

As to `O=C1CCCC1`, the compound was called inactive.

Consider `C=C(C)[C@H]1CC=C(C)C(=O)C1`, for which the compound was classed as inactive.

`COC(=O)c1cccnc1`: the compound was classed as inactive.

Turning to `CC1(C)OC[C@@H]2O[C@@]3(C(=O)O)OC(C)(C)O[C@H]3[C@@H]2O1`, the outcome was inactive.

With `COc1ccc(C)cc1N`, the compound was classed as inactive.

For the compound `CC(C)CC(=O)CC(C)CC(C)C` (stereo not given), the result was inactive.

Take `CC(=O)CC(C)(C)O`: the compound was called inactive.

`CNC(=O)Oc1ccc2c(c1)[C@]1(C)CCN(C)[C@@H]1N2C`: the outcome was inactive.

`CCCCCCCO`: the result was inactive.

On to `C=CC[N+](C)(C)CC=C`, for which the call was inactive.

For `O=C(O)CCCCCCCCC(=O)O`, the outcome was inactive.

Turning to `CC(C)(C)c1cc(Cc2cc(C(C)(C)C)c(O)c(C(C)(C)C)c2)cc(C(C)(C)C)c1O`, the compound was called inactive.

`CCO[Si](CCCN)(OCC)OCC`: the compound was classed as inactive.

Regarding `CC1(C)S[C@@H]2[C@H](NC(=O)COc3ccccc3)C(=O)N2[C@H]1C(=O)O`, the call was inactive.

For the compound `CCCOC(=O)c1ccccc1`, the outcome was inactive.

Regarding `CSc1ccc(Cl)cc1`, the compound was classed as inactive.

As for `COc1ccc(CCC(C)=O)cc1`, the “activation” value is -0.524%.

In the case of `CC1(C)CC(N)CC(C)(CN)C1` (stereo not given), the outcome was inactive.

Turning to `C=CC(C)CCCC(C)(C)O` (stereo not given), the compound was classed as inactive.

On to `NCCNCCN`, for which the call was inactive.

Regarding `CC(C)OC(=O)COc1ccc(Cl)cc1Cl`, the result was inactive.

With `Nc1nc(N)nc(-c2ccccc2)n1`, the compound was called inactive.

For the compound `CCNc1cccc(C)c1`, the compound was called inactive.

Take `O=[N+]([O-])c1ccc2nc[nH]c2c1`: the call was inactive.

As for `Cc1ccc([N+](=O)[O-])cc1S(=O)(=O)O`, the outcome was inactive.

For `CC(C)CC(C)O` (stereo not given), the result was inactive.

`C=C(C)CNCC`: the compound was classed as inactive.

As to `c1ccc(Oc2ccccc2)cc1`, the compound was classed as inactive.

Take `CC(C)(Oc1ccc(CCNC(=O)c2ccc(Cl)cc2)cc1)C(=O)O`: the outcome was inactive.

Turning to `O=C(O)c1ccc(S(=O)(=O)N(Cl)Cl)cc1`, the compound was called inactive.

`NCCCCCCN`: the compound was classed as inactive.

Regarding `CCO[Si](CCC#N)(OCC)OCC`, the result was inactive.

As to `CC(C)OP(=O)(CP(=O)(OC(C)C)OC(C)C)OC(C)C`, the “activation” value was 2.38%.
